In PubChem BioAssay:
The source made the active and inactive calls.

Assays:
Albumin (Bos taurus) = Albumin (Bos taurus) (UniProt P02769); assay: compounds binding labelled BSA control protein – biochemical, small-molecule microarray, Alexa647 label, 635/667 nm fluorescence, artefact control for SMM control protein annotation, profiling panel (AID 1118); details: BSA-A647 binding, fluorescence 635 nm, higher = more signal;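 also: score merges 667 nm emission intensity and signal-to-noise per printed compound spot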
[1] = probe aXIP binding to arrayed compounds – biochemical, NeuroSMM set, 635/667 nm fluorescence, primary screen (AID 1119); details: small-molecule microarray, higher = more signal, called active from +8 up or from −8 down;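 also: probe is the protein aXip251-270 applied at 1 µg/mL to compound-printed slides; binding of probe to printed compounds measured as 667 nm fluorescence plus signal to noise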
[2] = probe aNOTCH3 binding on compound microarray – biochemical, small-molecule microarray, 635/667 nm fluorescence, primary screen (AID 1120); details: higher = more signal;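 also: probe is a biotin-tagged antibody raised against NOTCH3 rather than NOTCH3 protein; score merges spot fluorescence near 667 nm with spot signal to noise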
[3] = probe aNOTCH2 binding on compound microarray – biochemical, small-molecule microarray, 635/667 nm fluorescence, primary screen (AID 1121); details: higher = more signal;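 also: score merges feature fluorescence read at 667 nm with its signal to noise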
[4] = target: Carbonic anhydrase 2 (Homo sapiens) (UniProt P00918); assay: compounds binding carbonic anhydrase 2 – biochemical, small-molecule microarray, Alexa647-labelled CAII, profiling panel (AID 1122); details: CAII-A647 binding fluorescence, higher = more signal
[5] = COS7 lysate on small-molecule microarray, probe aHis, 635 nm (AID 1123); details: COS7 cell lysate, fluorescence, higher = more signal;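 also: z-score combines 667nm fluorescence intensity with signal-to-noise per printed compound spot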
[6] = probe aLAP1 signal on lysate-treated microarray – cell lysate, small-molecule microarray, COS7 lysate, primary screen (AID 1124); details: probe aLAP1, fluorescence, higher = more signal;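 also: lysate comes from COS7 cells expressing LAP1 and is applied at 0.3 µg/mL; score merges spot fluorescence near 667 nm with signal-to-noise over triplicate slides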
Sam68 (KHDRBS1) = assay: compounds binding KHDRBS1 protein – biochemical, small-molecule microarray, 635 nm fluorescence, primary screen (AID 1125); details: higher = more signal;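 also: score merges 667 nm channel intensity with signal to noise over triplicate slides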
[7] = system: Chordin-like protein 2 (CHRDL2); assay: compounds binding chordin-like 2 – biochemical, small-molecule microarray, 635 nm fluorescence, primary screen (AID 1126); details: fluorescence 635 nm, higher = more signal;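 also: printed compound slides probed with Chrdl2 protein at 4 µg/mL for 1 h at 4 C; score merges 667 nm emission intensity with signal to noise over three replicate slides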
[8] = target: Concanavalin-A (Canavalia ensiformis) (UniProt P02866); assay: compounds binding concanavalin A lectin – biochemical, small-molecule microarray, Alexa647 label, 635 nm, artefact control for SMM control protein annotation, primary screen (AID 1127); details: ConA-A647 binding fluorescence, higher = more signal;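 also: z combines 667 nm emission intensity with signal-to-noise across three replicate slides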
Sequence of Concanavalin-A (Canavalia ensiformis) (P02866 whole entry, looked up): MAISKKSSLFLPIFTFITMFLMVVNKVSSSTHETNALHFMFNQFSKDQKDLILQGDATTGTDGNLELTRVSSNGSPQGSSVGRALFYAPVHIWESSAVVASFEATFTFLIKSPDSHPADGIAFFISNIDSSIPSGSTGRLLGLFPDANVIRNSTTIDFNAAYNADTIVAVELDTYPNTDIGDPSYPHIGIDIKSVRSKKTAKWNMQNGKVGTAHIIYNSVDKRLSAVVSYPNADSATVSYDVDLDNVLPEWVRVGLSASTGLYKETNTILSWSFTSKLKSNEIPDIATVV

Sequence of Albumin (Bos taurus) (P02769 whole entry, looked up): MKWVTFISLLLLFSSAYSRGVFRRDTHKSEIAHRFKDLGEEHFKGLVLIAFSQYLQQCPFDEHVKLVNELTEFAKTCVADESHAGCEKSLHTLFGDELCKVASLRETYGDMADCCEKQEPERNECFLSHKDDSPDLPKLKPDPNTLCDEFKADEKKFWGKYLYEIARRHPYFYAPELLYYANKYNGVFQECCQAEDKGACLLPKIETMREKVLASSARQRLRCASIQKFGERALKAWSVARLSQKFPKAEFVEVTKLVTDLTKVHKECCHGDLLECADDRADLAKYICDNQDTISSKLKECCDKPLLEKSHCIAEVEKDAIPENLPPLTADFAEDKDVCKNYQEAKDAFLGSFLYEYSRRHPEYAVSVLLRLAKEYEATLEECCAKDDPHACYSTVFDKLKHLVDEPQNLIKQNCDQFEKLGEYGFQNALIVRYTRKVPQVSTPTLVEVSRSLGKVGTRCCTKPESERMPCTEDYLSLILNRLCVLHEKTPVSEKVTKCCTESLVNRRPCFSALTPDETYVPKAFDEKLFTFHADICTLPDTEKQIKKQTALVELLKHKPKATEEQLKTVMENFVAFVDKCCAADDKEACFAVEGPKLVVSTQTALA

SMILES | composite z-score (Albumin (Bos taurus)) | composite Z-score [1] | composite z-score [2] | composite z-score [3] | composite z-score [4] | composite z-score [5] | composite z-score [6] | composite z-score (Sam68 (KHDRBS1)) | composite z-score [7] | composite z-score [8]
COc1ccc(O[C@H]2C=C[C@@H](c3ccccc3)O[C@@H]2CON=C(C)CCN2CCc3nc(-c4ccccc4)c(-c4ccccc4)cc3C2)cc1 | 0.628 | -0.508 (inactive) | -0.085 | -0.18 | -0.117 | -0.0458 | -0.251 | -0.83 | -0.163 | 0.799
COC(=O)CC=C[C@@H](C)[C@@H](C=NO[C@@H](C)c1cn([C@H](CO)Cc2ccccc2)nn1)NS(=O)(=O)c1ccc(C)cc1 | -0.193 | -0.0278 (inactive) | 0.107 | -0.103 | -0.146 | -0.306 | 0.232 | 0.43 | 0.784 | -0.419
COc1cccc([C@H]2Oc3ccc(OC)cc3C(=NO[C@H](C)c3cn([C@H](CO)Cc4ccccc4)nn3)[C@@H]2O)c1 | -1.28 | -0.372 (inactive) | -0.208 | -0.187 | 0.406 | 0.418 | 0.0672 | -0.779 | 0.08 | -2.12
CCCNC(=O)OC[C@H]1O[C@H](CCON=C(C)CCN2CCc3nc(CC)c(CC)cc3C2)C=C[C@@H]1Oc1ccc(OC)cc1 | 0.322 | 0.0421 (inactive) | 0.105 | -0.14 | -0.164 | 0.176 | 0.0186 | 0.285 | -0.0024 | 0.0004
COc1ccc(O[C@H]2C=C[C@@H](c3ccccc3)O[C@@H]2COC(=O)CCC(C)=NOC(C)CN2CCCc3nc(C)c(C)cc32)cc1 (stereo not given in full) | 0.247 | 1.32 (inactive) | 0.0013 | -0.106 | 0.21 | 0.676 | 0.304 | 1.31 | 0.43 | 1.01
CCOC(=O)NN=C1C[C@@H](O)[C@@H](O)[C@@H]2[C@@H]3C(=O)N(c4cccc(Oc5ccccc5)c4)C(=O)[C@@H]3CC[C@H]12 | 0.52 | -0.238 (inactive) | 0.0462 | -0.0753 | 0.503 | 0.858 | 0.0682 | 0.384 | 0.399 | 0.854
C[C@H]1Cc2c(COc3ccccc3)nc3c(c2CO1)CN(CCOc1ccccc1)CC3 | -0.16 | -0.711 (inactive) | 0.0282 | -0.0746 | 0.635 | 1.14 | 0.282 | 1.32 | 0.522 | 1.08
COC(=O)[C@H]1O[C@@H](c2c(OC)c(OC)c(C)c(OC)c2OC)[C@H](C)[C@@H](O)[C@H]1C | 0.354 | 0.0421 (inactive) | 0.0414 | -0.0349 | 0.0615 | 1.04 | -0.203 | 1.28 | 0.31 | 0.86
CO[C@H]1COC(=O)CC=C[C@@H](C)[C@H](OC)COC(=O)CCC[C@@H]1C | -0.913 | 0.0032 (inactive) | -0.149 | -0.118 | -0.601 | 0.302 | 0.923 | 0.0465 | 1.41 | -0.819
CC(C)(C)N1C(=O)[C@H]2[C@H]3[C@H](O)[C@H](O)CC(=O)[C@H]3CC[C@H]2C1=O | 0.472 | 0.403 (inactive) | -0.0581 | -0.155 | 0.0658 | 0.165 | 0.206 | 0.892 | 0.357 | 0.673
C=CC[C@@H]1C=C[C@H](ON=C(C)CCC(=O)OC[C@H]2O[C@H](c3ccccc3)C=C[C@@H]2Oc2ccc(OC)cc2)[C@@H](CO)O1 | -0.1 | 0.741 (inactive) | -0.171 | -0.177 | -0.273 | 0.342 | -0.0007 | 0.144 | -0.0018 | -0.152
CC(C)=CCCC(C)=CCON=C1C[C@@H](O)[C@@H](O)[C@@H]2[C@@H]3C(=O)N(c4ccc(F)cc4F)C(=O)[C@@H]3CC[C@@H]12 | 0.572 | 0.262 (inactive) | 0.0459 | -0.14 | 0.29 | -0.217 | 0.233 | 0.51 | 1.38 | 0.339
CCCNC(=O)OC[C@H]1O[C@H](CCON=Cc2ccc(C(=O)N3[C@H](c4ccc(C)cc4)[C@@H](C)CC[C@H]3C(=O)OC)cc2)C=C[C@@H]1Oc1ccc(OC)cc1 | 0.315 | 0.0856 (inactive) | -0.321 | -0.172 | -0.0309 | 0.526 | 0.735 | 1.08 | 0.274 | 0.279
CCOC(=O)NN=C1C[C@@H](O)[C@@H](O)[C@@H]2[C@@H]3C(=O)N(c4cccc(Oc5ccccc5)c4)C(=O)[C@@H]3CC[C@@H]12 | 0.736 | -0.147 (inactive) | -0.152 | -0.167 | 0.58 | 0.263 | 0.142 | -0.114 | -0.0646 | -0.245
C=CC1=C[C@H](O)[C@@H]2O[C@@H]2C12OCCCO2 | -0.728 | -0.174 (inactive) | -0.131 | -0.0878 | 0.0206 | -0.281 | -0.115 | 0.372 | 0.202 | 0.337
CO[C@H]1COC(=O)CCC[C@@H](C)[C@H](OC)COC(=O)[C@@H](C)NC(=O)CC=C[C@@H]1C | -0.46 | 0.667 (inactive) | -0.0647 | -0.134 | -0.716 | -1.8 | -0.126 | 0.186 | 1.45 | -0.456
Cc1cc2c(nc1C)CCCCN2CC(C)ON=C1[C@H]2CCn3c(=O)n(-c4ccccc4)c(=O)n3[C@H]2[C@H](O)[C@@H]2O[C@H]12 (stereo not given in full) | 0.762 | -0.343 (inactive) | 0.0562 | -0.117 | 0.435 | 0.812 | 0.0072 | 0.573 | 0.373 | -0.765

SMILES | composite z-score (Albumin (Bos taurus)) | composite Z-score [1] | composite z-score [2] | composite z-score [3] | composite z-score [4] | composite z-score [5] | composite z-score [6] | composite z-score (Sam68 (KHDRBS1)) | composite z-score [7] | composite z-score [8]
CCC1=NOC(CCC2CC(OC(=O)NCc3cccc4c3OCO4)CC3(CCCC(COC(=O)NCCc4ccccc4OC)O3)O2)C1 (stereo not given) | 0.946 | 0.632 (inactive) | 0.134 | -0.122 | 0.45 | 1.24 | 0.19 | 1.31 | -0.14 | 0.722
O=C1C[C@@H](O)[C@@H](O)[C@@H]2[C@@H]3C(=O)N(Cc4ccc5c(c4)OCO5)C(=O)[C@@H]3CC[C@H]12 | 0.272 | 0.0723 (inactive) | -0.16 | -0.186 | -0.126 | -0.254 | -0.225 | 0.416 | 0.356 | 0.717
CCOC(=O)[C@H](Cc1ccccc1)NC(=O)CCC1CC(OC(=O)NCc2ccc3c(c2)OCO3)CC2(CCCC(COC(=O)NCCC(C)C)O2)O1 (stereo not given in full) | 0.112 | 0.416 (inactive) | 0.0252 | -0.0707 | 0.493 | 0.394 | -0.133 | 0.907 | 0.309 | 1.11
C[C@H]1CC[C@H]2C(=O)OC(CO)CN2[C@@H]1c1ccc(Br)cc1 (stereo not given in full) | 0.0691 | 0.456 (inactive) | -0.0647 | -0.192 | -0.244 | -0.416 | -0.311 | 0.253 | 0.453 | -0.17
CCN1C(=O)[C@H]2[C@H]3[C@H](O)[C@H](O)CC(=NOCC(C)C)[C@@H]3CC[C@H]2C1=O | 0.612 | -0.0562 (inactive) | 0.179 | -0.126 | 0.459 | 1.1 | -0.202 | 1.3 | 0.72 | 0.0131
C[C@@H]1CC[C@H]2C(=O)O[C@@H](COc3ccc(C(C)(C)C)cc3)CN2[C@@H]1c1ccc(Br)cc1 | 0.0192 | -0.695 (inactive) | -0.21 | -0.14 | -0.408 | -0.0056 | -0.239 | -0.558 | -0.614 | -0.619
CC(C)CON=C1C[C@@H](O)[C@@H](O)[C@@H]2[C@@H]3C(=O)N(C4CCCCC4)C(=O)[C@@H]3CC[C@H]12 | 0.536 | -0.409 (inactive) | 0.0021 | -0.125 | 0.445 | 0.84 | 0.606 | 1.3 | 0.25 | 1.11
COC(=O)CC=C[C@@H](C)[C@@H](C=NOC[C@H]1O[C@H](c2ccccc2)C=C[C@@H]1Oc1ccc(OC)cc1)NS(=O)(=O)c1ccc(C)cc1 | -0.453 | -0.769 (inactive) | -0.196 | -0.138 | -0.648 | -0.588 | -0.689 | -1.18 | 0.156 | -2.02
O=C1C2=CC[C@H]3C(=O)N(c4cccc(Oc5ccccc5)c4)C(=O)[C@H]3[C@H]2[C@H](O)[C@@H]2O[C@H]12 | -0.0451 | -0.0708 (inactive) | 0.0179 | -0.132 | -0.146 | 0.19 | -0.0224 | 0.645 | 0.625 | 0.443
CCOC(=O)[C@H](Cc1ccccc1)NC(=O)CCC1CC(OC(=O)NCc2cccc3ccccc23)CC2(CCCC(COC(=O)NCCC(C)C)O2)O1 (stereo not given in full) | 0.793 | 0.142 (inactive) | -0.0956 | -0.133 | 0.742 | 0.426 | 0.23 | -1.08 | -0.0587 | 0.653
C#CCCCON=C1C[C@@H](O)[C@@H](O)[C@@H]2[C@@H]3C(=O)N(c4ccc(F)cc4F)C(=O)[C@@H]3CC[C@H]12 | 0.314 | -0.488 (inactive) | -0.122 | -0.151 | 0.65 | 0.887 | 0.145 | 1.15 | 0.392 | 0.772
Cc1ccc(S(=O)(=O)N[C@@H]2COC(=O)[C@@H](C)COC(=O)CC=C[C@H]2C)cc1 | -0.0824 | -0.145 (inactive) | 0.135 | -0.162 | -0.006 | -0.0704 | -0.0424 | -0.181 | 0.379 | 0.457
Cc1cc2c(nc1C)CCCCN2CC(C)ON=C[C@@H](C)[C@H](OCc1ccccc1)C(C)C (stereo not given in full) | -0.256 | -0.77 (inactive) | -0.545 | -0.237 | -0.523 | -0.602 | -0.708 | -0.465 | -2.12 | -1.34
CCOC(=O)[C@H](CC(C)C)NC(=O)CCC1CC(OC(=O)NCc2cccc3ccccc23)CC2(CCCC(COC(=O)NCCOc3ccccc3)O2)O1 (stereo not given in full) | 0.496 | -0.309 (inactive) | -0.0048 | 0.0174 | 0.533 | 0.684 | 0.27 | 1.32 | 0.412 | 1.06
COc1ccc(O[C@@H]2[C@H](O)CO[C@H]2C=Cc2ccccc2)cc1 | 0.529 | -0.176 (inactive) | -0.0647 | -0.0488 | -0.338 | 0.0177 | -0.798 | 0.116 | -0.28 | -0.283
CO[C@H]1COC(=O)[C@@H](C)COC(=O)[C@@H](OCc2ccccc2)C=C[C@@H]1C | -0.858 | -0.535 (inactive) | -0.103 | -0.115 | -0.369 | -0.194 | -0.259 | -0.234 | 0.159 | -0.459
